SKBR3 24h inh: SK-BR-3 proliferation inhibitors, primary screen, cell-based, human, 24 h; AID 847, 2007; viability, % at 10 µM; SK-BR-3 viability, CellTiter-Glo ATP luminescence; active compounds read low; hit rate 0.47% among 41,000;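 active = viability at or below the median of all test compounds minus 3 SD, in both replicates if run twice, cut at about 45% in these data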;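 note: 100% = median untreated cell wells and 0% = median positive control drug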
CatS inh: inhibitors of human cathepsin S, biochemical, compound mixtures. hit rate 0.06% among 62,000. AID 501, 2006. P25774. recombinant cathepsin S, AMC dipeptide fluorescence, pooled mixtures. inhibition, %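 (tested at 5 µM per compound within 10-compound mixtures)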; in the data active = inhibition above about 32%, passing the limit was not always enough;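 note: 0% = enzyme without compound and 100% = blank without enzyme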
Target sequence (P25774 115-331 limits assumed): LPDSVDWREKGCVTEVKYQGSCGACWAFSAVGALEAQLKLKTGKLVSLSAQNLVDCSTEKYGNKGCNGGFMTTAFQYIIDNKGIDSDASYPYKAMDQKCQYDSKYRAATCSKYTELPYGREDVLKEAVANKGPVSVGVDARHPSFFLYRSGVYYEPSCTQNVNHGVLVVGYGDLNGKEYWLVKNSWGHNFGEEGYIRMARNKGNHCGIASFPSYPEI
CatB mixtures: cathepsin B inhibitors from pooled compounds, primary screen, biochemical, compound mixtures, AMC fluorescence | hit rate 0.06% among 62,000 | Purified cathepsin B, AMC dipeptide fluorescence | AID 488, 2006 | inhibition, %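 (ten-compound pools at 5 µM per compound and 50 µM total)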; in the data active = inhibition above about 22%, passing the limit was not always enough;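 note: 0% = enzyme without compound and 100% = no enzyme blank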
HER2 expr 66K: inhibitors of Her2 protein expression, primary screen, SKBR-3 cells, AlphaScreen, 66K library. Receptor tyrosine-protein kinase erbB-2 (Homo sapiens), P04626. SKBR-3 HER2 protein level, 18-24 h; active compounds read low. HER2 level % of control, % at 10 µM. hit rate 0.69% among 65,000;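 active = HER2 level under 5% of the carrier-only control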;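 note: 100% = DMSO carrier and 0% = 500 nM PU-H71 HSP90 inhibitor; lower value means stronger loss of Her2 protein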
CatL block: inhibitors of human cathepsin L, biochemical | purified cathepsin L, fluorogenic substrate, fluorescence | hit rate 0.17% among 58,000 | Procathepsin L (Homo sapiens), P07711 | inhibition, %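 (tested at 10 µM)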; in the data active = inhibition above about 45%;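 note: 0% = enzyme with no compound and 100% = no enzyme blank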
Target sequence (P07711 114-288 limits assumed): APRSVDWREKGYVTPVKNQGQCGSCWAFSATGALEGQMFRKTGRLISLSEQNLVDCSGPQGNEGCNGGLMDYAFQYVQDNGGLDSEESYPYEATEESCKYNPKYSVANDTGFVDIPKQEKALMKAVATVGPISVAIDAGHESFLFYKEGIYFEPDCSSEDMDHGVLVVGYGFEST
Target sequence (P07711 292-333 limits assumed): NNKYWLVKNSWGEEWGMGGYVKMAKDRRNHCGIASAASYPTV
CatB inh: human cathepsin B inhibitors, primary screen, biochemical, fluorogenic substrate; hit rate 0.1% among 63,000; purified cathepsin B, fluorescence; AID 453, 2006; P07858; inhibition, %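 (tested at 10 µM)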; in the data active = inhibition above about 21%;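 note: 0% = enzyme with no compound and 100% = no enzyme blank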
* marks the source's active call; other numbers are inactive results; · = no result given. A selection: hits, their analogues and other compounds. The true share with any hit is near 1.1%.

SMILES | SKBR3 24h inh | CatS inh | CatB mixtures | HER2 expr 66K | CatL block | CatB inh
CN1CCN(c2ccc(Cl)cc2NC(=O)c2ccc(S(=O)(=O)N3CCCCCC3)cc2)CC1 | · | -2 | -1 | -6.0* | -4 | 1
CCCCc1[nH]nc2c1C1(C(=O)N(CC)c3ccccc31)C(C#N)=C(N)O2 (stereo unspecified) | 100 | 1 | -3 | 124 | 8 | 25*
Nc1nonc1-c1nc2ccccc2n1Cc1ccc(Cl)cc1 | · | -2 | 22 | 75 | 30 | 8
COc1ccc(CCNc2oc(COc3ccccc3F)nc2C#N)cc1 | 103 | -7 | 4 | -30* | -3 | -6
Cc1ccc(Cn2c(-c3nonc3N)nc3ccccc32)cc1 | · | -13 | -1 | 93 | 22 | 22*
COc1cc2c(C(=O)NCc3ccc4c(c3)OCO4)cn(CC(C)C)c(=O)c2cc1OC | 25* | 10 | 5 | 25 | 18 | 2
O=C(NCc1cccs1)c1nc2c(nnn2Cc2ccccc2Cl)c(=O)[nH]1 | 22* | 21 | 2 | 0.0* | 19 | 8
CCOC(=O)N1CCN(CCC(=O)Nc2ccc(OC(F)(F)F)cc2)CC1 | 37* | 1 | -3 | 110 | 1 | 1
O=C(c1cccs1)c1ccc(-c2cccs2)s1 | 130 | -15 | -4 | -2.5* | -11 | -2
CCOC(=O)Cn1nnnc1CN(Cc1ccc(OC)cc1)Cc1cc2cc(C)ccc2[nH]c1=O | 39* | 6 | 5 | 100 | -9 | 6
COC(=O)c1ccc(C2C(C(=O)Nc3ccc(C)cc3C)=C(C)Nc3ncnn32)cc1 (stereo unspecified) | · | 1 | 1 | 84 | -7 | 1
CCCC(=O)N1CCN(c2ccc(NC(=O)c3cc4ccccc4o3)cc2Cl)CC1 | 6.2* | 0 | 7 | -9.9* | 13 | 3
CC(C)COC(=O)N1CC(O)CC1C(=O)O (stereo unspecified) | 95 | -9 | -3 | -14* | 3 | -3
CC(=O)c1c(C)nc2nonc2c1N | 86 | -1 | 4 | 93 | -3 | 1
Cc1cc(-n2c(C)cc(C(=O)CSc3nnc4sc5ccccc5n34)c2C)no1 | · | 7 | 3 | 112 | 1 | 0
COc1ccc(CC(=O)Nc2cccc(-c3nnc(-c4ccc(C)cc4)o3)c2)cc1OC | · | 6 | -1 | 50 | 19 | -5
Cc1nnc2n(Cc3ccccc3)c(=O)c3c4c(sc3n12)COC(C(C)C)C4 (stereo unspecified) | 77 | 15 | 2 | 105 | -8 | 0
Cc1cc(-c2cc(N)n(-c3ccccc3)n2)c(C)n1C1CCCC1 | 43* | 13 | 7 | 57 | 8 | 5
O=C(CCn1cccc1)Nc1cccc(F)c1 | · | -3 | 1 | 112 | -4 | 0
O=C(C1CCCO1)N1CCN(S(=O)(=O)c2ccccc2)CC1 (stereo unspecified) | 89 | 6 | -10 | 106 | 11 | -7
CCCC(=O)Nc1ccc2c(c1)nc(CN1CCCCC1)n2C | 93 | 15 | 5 | 62 | 6 | 2
O=C(O)c1ccccc1C1=Nc2ccc(O)cc2Oc2cc(O)ccc21 | 99 | 1 | 1 | -53* | 15 | -3
O=C(OCC(=O)N1CCc2ccccc21)c1cccnc1 | 41* | -4 | 0 | 87 | 17 | 2
Cc1nc(Cc2nnc(SCc3nc(N)nc(Nc4ccccc4C)n3)o2)cs1 | 36* | -7 | 3 | 95 | -3 | -2
COc1ccc(-c2oc3ncnc(NCCN4CCOCC4)c3c2-c2ccc(OC)cc2)cc1 | 80 | 0 | 4 | 52 | -10 | 2
SMILES | SKBR3 24h inh | CatS inh | CatB mixtures | HER2 expr 66K | CatL block | CatB inh
Cn1c(C(=O)NC2CCCC2)cc2c(=O)n(C)c3ccccc3c21 | · | 2 | 3 | 89 | 0 | -6
Cc1ccc(NC(=O)c2cnn(-c3ccccc3)c2NC(=O)c2ccco2)cc1 | 130 | · | · | 104 | · | ·
Cc1cc(C)n(-c2c(F)c(F)c(CN3CCOCC3)c(F)c2F)n1 | 97 | 3 | 7 | -21* | 1 | 0
CCOc1ccc(-c2nnn(CC(=O)c3ccc4c(c3)OCCO4)n2)cc1 | 104 | 0 | -1 | 99 | 17 | 7
COc1ccccc1NC(=O)CCC(=O)O | 103 | · | 53 | 95 | 22 | 33*
COC(=O)c1sc(S(=O)(=O)N2CCCCC2)c(C(=O)OC)c1C | 110 | -4 | 0 | 81 | 1 | 8
CN(C)CC1(c2ccccc2)CCCC1 | 25* | 0 | 2 | 90 | 1 | 1
COc1nc(N(C#N)CC(N)=O)nc(N2CCCC2)n1 | · | -4 | 23* | 134 | 1 | 37*
Cc1ccc(C(C)C)c(OCc2nc(-c3nonc3N)no2)c1 | · | -2 | 8 | 96 | · | 22*
O=S(=O)(Nc1nnc(-c2ccccc2)s1)c1ccc(Cl)cc1 | 96 | -1 | 8 | 83 | 105* | 7
N#Cc1c(N)sc(=S)c2c1CCN(Cc1ccccc1)C2 | · | 75* | 36 | 0.0* | 47* | 80*
CCN(CC)c1ccc2c(C)c(-c3ccc(N)cc3)c(=O)oc2c1 | 88 | -5 | 0 | 104 | -107 | -1
CC(=O)Nc1ccc(S(=O)(=O)Nc2nnc(C3CCCCC3)s2)cc1 | 120 | -4 | 4 | 98 | 5 | 2
CCC(CC)C1C(C#N)=C(N)Oc2n[nH]c(C)c21 (stereo unspecified) | 90 | 21 | 2 | 132 | -6 | 5
COc1cc(NCCCC(C)N)c2ncccc2c1 (stereo unspecified) | 23* | 39 | 4 | 66 | -3 | 2
CCCCNC(=O)OCCNC(=O)NC | 77 | -6 | 4 | -55* | 3 | -4
O=c1cc(O)nc2n1CCCS2 | 77 | · | · | 90 | 12 | 3
CN(C)S(=O)(=O)c1ccc(C(=O)Nc2ccnn2C2CCCCC2)cc1 | · | 0 | 3 | 165 | -8 | -6
Cc1cccc(OCc2nnc(SCC(=O)Nc3cc(C)on3)n2C)c1 | 81 | -2 | 0 | 94 | 3 | -1
CCOC(=O)c1c(/N=C/N(C)C)sc(C(=O)OC)c1C | 96 | 17 | 4 | 102 | 9 | 3
COc1ccc2c(C)nc(Nc3nc(C)cc(=O)[nH]3)nc2c1 | 91 | -3 | 1 | 86 | 3 | 3
CC1CCCCN1Cc1nc2c(c(=O)n(C)c(=O)n2C)n1Cc1cccc2ccccc12 (stereo unspecified) | · | 8 | 3 | 97 | 4 | 5
Cc1cc2nc(NC3=NCN(Cc4ccc5c(c4)OCO5)CN3)nc(C)c2cc1C | 70 | -6 | 1 | -5.8* | 1 | -2
O=C(Nc1ccc(S(=O)(=O)NC2CCCC2)cc1)c1cnccn1 | 91 | -5 | 5 | 95 | 0 | -5

Screens: PubChem BioAssay, several laboratories
